Screens deposited in PubChem by National Center for Advancing Translational Sciences (NCATS).
JMJD2A Tudor inh: qHTS Assay for Inhibitors of JMJD2A-Tudor Domain | Potency, µM (top dose mostly 114 µM), without a hit: top-dose activity change, negative = inhibition, actives largely listed as inhibitors | 390,000 tested, 4.4% active | AlphaScreen JMJD2A-Tudor / H3K4me3 peptide binding | AID 504339, 2011; note: potency is the fitted concentration of half-maximal effect; % is set by controls: 0 for no effect and ±100 for the full control effect; nearly all actives have a fitted effect of over 50% in size
Target sequence (O75164 whole entry, looked up, the tested form may be a part): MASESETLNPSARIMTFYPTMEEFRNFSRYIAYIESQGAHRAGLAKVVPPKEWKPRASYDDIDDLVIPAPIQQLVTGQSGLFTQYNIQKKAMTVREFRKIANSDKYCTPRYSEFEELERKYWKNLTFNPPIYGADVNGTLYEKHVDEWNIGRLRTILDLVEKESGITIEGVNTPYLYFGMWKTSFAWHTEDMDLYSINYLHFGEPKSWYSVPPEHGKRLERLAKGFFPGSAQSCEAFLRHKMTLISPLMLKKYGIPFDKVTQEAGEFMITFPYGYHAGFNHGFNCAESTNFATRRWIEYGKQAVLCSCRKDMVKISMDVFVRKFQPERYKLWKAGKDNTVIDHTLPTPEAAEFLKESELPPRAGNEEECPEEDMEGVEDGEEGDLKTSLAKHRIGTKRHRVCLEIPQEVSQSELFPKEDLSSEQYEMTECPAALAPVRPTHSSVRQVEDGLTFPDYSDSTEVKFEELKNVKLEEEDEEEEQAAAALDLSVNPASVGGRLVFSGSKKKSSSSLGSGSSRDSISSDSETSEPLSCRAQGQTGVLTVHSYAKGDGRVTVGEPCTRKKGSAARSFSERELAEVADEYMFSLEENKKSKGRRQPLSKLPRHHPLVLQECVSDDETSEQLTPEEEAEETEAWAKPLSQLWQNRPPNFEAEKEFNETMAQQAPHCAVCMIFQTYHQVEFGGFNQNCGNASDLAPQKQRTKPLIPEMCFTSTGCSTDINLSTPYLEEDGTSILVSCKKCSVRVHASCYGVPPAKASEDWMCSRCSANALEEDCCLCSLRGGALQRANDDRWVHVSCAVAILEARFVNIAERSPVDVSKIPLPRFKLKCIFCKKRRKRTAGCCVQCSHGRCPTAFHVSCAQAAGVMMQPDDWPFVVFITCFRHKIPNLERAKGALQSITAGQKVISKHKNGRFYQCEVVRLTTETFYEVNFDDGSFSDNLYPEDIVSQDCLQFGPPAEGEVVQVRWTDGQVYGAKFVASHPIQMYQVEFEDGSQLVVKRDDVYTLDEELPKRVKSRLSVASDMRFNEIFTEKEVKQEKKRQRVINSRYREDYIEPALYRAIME
VDR inh: Inhibitors of the vitamin D receptor (VDR): qHTS; Vitamin D3 receptor (Homo sapiens), P11473; VDR-SRC2-3 peptide fluorescence polarization, 2 h; Potency, µM, for the others: max response, negative = inhibition, hits mostly inhibitors; 400,000 tested, 0.93% active; AID 504847, 2011; note: potency is the fitted concentration of half-maximal effect; % is set by controls: 0 for no effect and ±100 for the full control effect
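VDR–SRC2-3 interaction, FP format. Cmpds 23 nl via pintool, brief spin, 2 h ambient incubation.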
G9a inh-1: qHTS Assay for Inhibitors of Histone Lysine Methyltransferase G9a | Potency, µM (doses to about 102 µM), for inactives: top-dose activity, negative = inhibition, most hits filed as inhibitors | 350,000 tested, 8.8% active | G9a H3K9 monomethylation, AlphaScreen, 2 h | AID 504332, 2011; note: potency is the fitted concentration of half-maximal effect; % is set by controls: 0 for no effect and ±100 for the full control effect; nearly all actives have a fitted effect of over 75% in size
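G9a (20 nM) was preincubated 15 min with compound, then reacted 2 h at room temperature with 500 nM biotin-H3K9 peptide and 20 µM SAM. Monomethyl-H3K9 detected by AlphaScreen using anti-H3K9me1 antibody.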
BAZ2B inh: qHTS Assay for Inhibitors of BAZ2B. Bromodomain adjacent to zinc finger domain protein 2B (Homo sapiens), Q9UIF8. AlphaScreen BAZ2B-H3K14Ac peptide displacement. Potency, µM (titrated, usually from 114 µM), for the others: at the highest dose activity change, negative = inhibition, usual class: inhibitors. 360,000 tested, 4.4% active. AID 504333, 2011; note: potency is the fitted concentration of half-maximal effect; % is set by controls: 0 for no effect and ±100 for the full control effect; nearly all actives have a fitted effect of over 60% in size
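Complex of BAZ2B and biotin-H3K14Ac (50 nM apiece) forms over 30 min at RT, then faces library compounds up to 110 uM for another 30 min; AlphaScreen beads added, 20 min dark incubation, luminescence read.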
HP1b binding inh: HTS for Inhibitors of HP1-beta Chromodomain Interactions with Methylated Histone Tails | Potency, µM (series often up to 114 µM), inactives show top-dose activity change, negative = inhibition, actives largely listed as inhibitors | Chromobox protein homolog 1 (Homo sapiens), P83916 | AlphaScreen HP1-beta / biotin-H3K9me3 peptide binding | 390,000 tested, 0.56% active | AID 540317, 2011; note: potency is the fitted concentration of half-maximal effect; nearly all actives have a fitted effect of over 70% in size
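HP1-beta protein (50 nM final) preincubated 30 min at room temperature with biotinylated H3(1-18)K9me3 peptide (50 nM) in PBS pH 7.4, 0.01% Tween-20, then compound added for 30 min. AlphaScreen streptavidin donor/nickel chelate acceptor beads (10 ug/mL final), 30 min dark, luminescence read.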
PLK1 PBD inh: qHTS for Inhibitors of PLK1-PDB (polo-like kinase 1 - polo-box domain): Primary Screen. Serine/threonine-protein kinase PLK1 (Homo sapiens), P53350. Plk1 PBD binding of FITC phosphopeptide, fluorescence polarization. Potency, µM, without a hit: max response, negative = inhibition, usual class: inhibitors. 360,000 tested, 2.8% active; note: potency is the fitted concentration of half-maximal effect; series mostly up to about 57 µM; % is set by controls: 0 for no effect and ±100 for the full control effect; nearly all actives have a fitted effect of over 65% in size
JMJD2E inh-1: Inhibitors of Human Jumonji Domain Containing 2E (JMJD2E): 8HQs - Round 1. shares compounds with BAZ2B inh. 130 tested, 89% active. JMJD2E demethylase, FDH-coupled NADH fluorescence. Potency, µM (doses to about 57 µM), inactives show at the top dose activity, negative = inhibition, usual class: inhibitors
JMJD2E inh-2: Confirmation qHTS Assay for Inhibitors of Human Jumonji Domain Containing 2E (JMJD2E). shares compounds with JMJD2A Tudor inh. Recombinant JMJD2E, FDH-coupled NADH fluorescence (FDH is formaldehyde dehydrogenase). Potency, µM (highest dose often 56.8 µM), without a hit: at the top dose activity change, negative = inhibition, actives largely listed as inhibitors. 140 tested, 93% active. AID 2677, 2010
FDH counter: Counterscreen for JMJD2E Inhibitors: qHTS Assay for Inhibitors of Formaldehyde Dehydrogenase (FDH). shares compounds with JMJD2A Tudor inh. FDH enzyme assay, NADH fluorescence kinetic. Potency, µM (top dose mostly 56.7 µM), for inactives: top-dose activity, negative = inhibition, most hits filed as inhibitors. 140 tested, 10% active
G9a inh-2: qHTS Assay for Inhibitors of Histone Lysine Methyltransferase G9a: Hit Confirmation; shares compounds with JMJD2A Tudor inh; G9a H3K9 monomethylation, AlphaScreen, 2 h; Potency, µM, hits mostly inhibitors; 370 tested, 89% active; AID 588344, 2011; note: potency is the fitted concentration of half-maximal effect; nearly all actives have a fitted effect of over 65% in size
VDR confirm: qHTS for Inhibitors of the vitamin D receptor (VDR): Hit Validation in Primary Screen. shares compounds with VDR inh. 840 tested, 89% active. VDR-coactivator inhibition assay, qHTS confirmation. Potency, µM, most hits filed as inhibitors; note: potency is the fitted concentration of half-maximal effect
VDR FP: qHTS for Inhibitors of the vitamin D receptor (VDR): Hit Validation using a Fluorescein Assay; shares compounds with VDR inh; Potency, µM (titrated, usually from 57.1 µM), for the others: top-dose activity change, negative = inhibition, usual class: inhibitors; AID 602200, 2012; VDR-coactivator binding, fluorescein fluorescence polarization; 840 tested, 48% active; note: potency is the fitted concentration of half-maximal effect
VDR bla reporter: qHTS for Inhibitors of the vitamin D receptor (VDR): Hit Validation using a Beta-Lactamase Assay. shares compounds with VDR inh. VDR beta-lactamase reporter cells, FRET ratio; cells co-treated with VDR agonist LG190178. Potency, µM (highest dose often 46.1 µM), for inactives: top-dose activity change, negative = inhibition, hits mostly inhibitors. 840 tested, 23% active. AID 602202, 2012; note: potency is the fitted concentration of half-maximal effect; % is set by controls: 0 for no effect and ±100 for the full control effect
VDR viability: qHTS for Inhibitors of the vitamin D receptor (VDR): Hit Validation using a Cytotoxicity Assay. shares compounds with VDR inh. 840 tested, 18% active. Potency, µM (series often up to 48.3 µM), for inactives: top-dose activity change, negative = cytotoxicity, actives largely listed as cytotoxic. cytotoxicity counter-screen, cell viability, qHTS;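 note: potency is the fitted concentration of half-maximal effect; plate controls were DMSO for no effect and high-concentration cycloheximide for full effect; nearly all actives have a fitted effect of over 75% in size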
The depositor's hits bear a star; ? = inconclusive; / = not tested or not shown; [ ] = dose if it differs, or a comment. Compounds with a hit are over-represented: about 11% of the library has one in this group of screens. Calls come from the whole dose curve; as a rule, active = well fitted curve in the direction sought with a large enough effect; inconclusive = small, poorly fitted or top-dose-only effect, or another doubt; inactive = no such curve, though single readings can be large; an effect the other way counts as inactive or inconclusive.

SMILES	JMJD2A Tudor inh	VDR inh	G9a inh-1	BAZ2B inh	HP1b binding inh	PLK1 PBD inh	others
CCOc1ccc(N2C(=O)NC(=O)/C(=C\c3ccccc3[N+](=O)[O-])C2=O)cc1	-13%	32µM*	32µM*	-18%	29%	9.5µM*	VDR confirm=9.5*;VDR FP=?;VDR bla reporter=9%;VDR viability=-11%
Cc1cccc(OCC(=O)N2CCN(Cc3ccncc3)CC2)c1	1.3µM*	6%	2.5µM*	18µM*	-40%	2%	G9a inh-2=8.9*
COc1ccc(CN2CCN(Cc3ccccc3OC)CC2)cc1	4µM*	-10%	2µM*	25µM*	?	-1%	G9a inh-2=3.6*
CCOC(=O)[C@]12Cc3cc(OC)c(OC)cc3[C@H]1N(Cc1ccccc1)C(=O)c1ccccc12	-26%	5%	/	/	20%	-11%
Oc1cccc2cc(N3CCNCC3)cnc12	/	/	/	/	/	/	JMJD2E inh-1=?;JMJD2E inh-2=?;FDH counter=0%
CCN(CC)C(=O)c1ccc(NC(=O)c2cccc(S(=O)(=O)N3CCN(Cc4ccccc4)CC3)c2)cc1	-34%	-10%	10%[12.7 µM]	-10%	-11%	-4%
Cc1cc(C(=O)CN2CCCC2)c(C)n1-c1ccc(F)cc1	-25%	-6%	1%[12.7 µM]	-21%	31%	-8%
CC(C)NC(=O)N1CCCC2(CCN(C(=O)Oc3ccccc3)CC2)C1	/	-9%	35%[12.7 µM]	/	/	/
CN(C)c1ccc(NC(=O)Oc2ccccc2)cc1	?	?	1.6µM*	45µM*	-40%	-22%	G9a inh-2=1.4*
CCCCn1c(NC(=O)c2ccc(Br)o2)c(C(=O)OCC)c2nc3ccccc3nc21	0%	?	?	-4%	24%[57 µM]	?	VDR confirm=2.5*;VDR FP=1.4µM*;VDR bla reporter=?;VDR viability=?
CCOc1ccc2nc(N(CCN(CC)CC)C(=O)c3ccc([N+](=O)[O-])cc3)sc2c1	-19%	-3%	14%	/	0%	-8%
COc1cc2c(cc1OC)[C@@H]1C(=O)c3ccc(OC)c(CC=C(C)C)c3OC1CO2 (some centres undefined)	/	-7%	/	/	/	/
COc1ccc(-c2cc(C(=O)N3CCN(c4ccccc4OC)CC3)c3cc(C(C)C)ccc3n2)cc1	-25%	10%	-8%[59 µM]	?	20%	/
COc1cccc(C(=O)c2c(N)c(-c3nc(-c4ccccc4)cs3)c3ccccn23)c1	7%	10%	34%[59 µM]	9%	69%	/
COC(=O)C[C@]1(C(=O)OC)CN(C#N)N(c2ccc(Cl)cc2)C12c1ccccc1-c1ccccc12	-18%	20µM*	-9%[59 µM]	0%	7%	-10%	VDR confirm=?;VDR FP=6.3µM*;VDR bla reporter=3.7µM*;VDR viability=2.9µM*
Cc1onc(-c2ccccc2Cl)c1C(=O)OCC(=O)c1ccc2c(c1)OCCO2	?	-1%	18%	16%	-6%	?
O=S(=O)(c1ccc(Cl)cc1)c1ccc(Cl)cc1	11%	-7%	10%[0.501 µM]	?	58%	3%
N#CC1c2ccccc2-n2nncc2CN1Cc1cc(Cl)cc(Cl)c1 (centres undefined)	-18%	20µM*	/	/	46%	?	VDR confirm=3.4*;VDR FP=2.8µM*;VDR bla reporter=10µM*;VDR viability=4.1µM*
O=c1ccc2[nH]cc(C3=CCNCC3)c2[nH]1	/	1%	/	/	/	/
COc1ccc(C(=O)/C=C2/C(=O)Nc3ccccc32)c(OC)c1	-22%	35µM*	-41%[12.7 µM]	?	-33%	?	VDR confirm=21*;VDR FP=?;VDR bla reporter=?;VDR viability=13µM*
O=C1C(=O)N(c2nccs2)C(c2ccccc2)/C1=C(\O)c1ccc2c(c1)OCCO2 (centres undefined)	/	/	1%[0.0925 µM]	?	/	/
COc1ccc(CCNCc2ccncc2)cc1OC	11µM*	4%	2.5µM*	50µM*	?	-13%	G9a inh-2=45*
